Test results from the supplement of paper PMC10681739.

Target: T1, ETS1 (UniProt P14921)
T1 sequence: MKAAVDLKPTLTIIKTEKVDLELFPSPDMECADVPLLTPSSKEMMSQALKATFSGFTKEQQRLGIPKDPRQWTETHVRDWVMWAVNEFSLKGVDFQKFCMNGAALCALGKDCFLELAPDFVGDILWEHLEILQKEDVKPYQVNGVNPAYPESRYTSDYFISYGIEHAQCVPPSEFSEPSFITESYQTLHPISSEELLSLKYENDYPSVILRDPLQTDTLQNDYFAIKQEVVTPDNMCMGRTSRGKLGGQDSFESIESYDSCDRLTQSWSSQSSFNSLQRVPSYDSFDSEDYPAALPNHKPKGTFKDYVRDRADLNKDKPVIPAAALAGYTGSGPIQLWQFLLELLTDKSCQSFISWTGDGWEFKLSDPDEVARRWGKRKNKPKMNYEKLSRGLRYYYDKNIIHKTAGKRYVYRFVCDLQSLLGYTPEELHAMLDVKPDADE
Assay: TF binding intensity (PBM fluorescence), negative control probe (arbitrary fluorescence units); higher = stronger binding
Method: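 gcPBM negative-control 36-bp genomic probes lacking TF binding sites. Each was incubated with recombinant human ETS1 or RUNX1 alone and detected by antibody fluorescence. Values are medians over replicate spots (4 spots for the ETS1-RUNX1 arrays, 3 for the ETS1-ETS1 array). The probes sit in constant array flanks that are not printed.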

| Sequence | TF binding intensity |
| --- | --- |
| AGTTTCACTGCCCTAAAAATCCTCCGTGCGCCGCCT (protein concentration 10 nM) | 123 |
| CAGGCTGTGGTTTCCATCATGAACACGTGATCCAGC (protein concentration 10 nM) | 127 |
| AAAGGCATGTAATGAACACTAAAACCCAAGAACCTG (protein concentration 10 nM) | 114 |
| TTATCAAGTGAATCAAGCCATTGTCGGGTCGAAATA (protein concentration 10 nM) | 117 |
| GCAGCTCTAGTTTCTACCACACCAATGGGAGGGATC (protein concentration 1 nM) | 320 |
| TAAGTATTAAGAGTTGCAACACTCTAATCAAGGATA (protein concentration 10 nM) | 102 |
| CTCCACGACCCTGAAACTAGAACAAGACCTCTCCTC (protein concentration 10 nM) | 165 |
| CAGGAGAAATATGAGATTAAGAACACATGATGTTAA (protein concentration 10 nM) | 123 |
| TAGGTTCTAGCCTGCTTAGCTAGAGTTTAGTTTATT (protein concentration 10 nM) | 110 |
| AGGCCTGTAGCATTTAGCTGGCCTCTGAGGAATAAC (protein concentration 10 nM) | 101 |
| GTCAAAGGCTCTGCAGAGTCAAGTAGCCTCCCACTT (protein concentration 10 nM) | 112 |
| ACCTGTGAATAGACTGACCAAATGCAAGCTGGACCA (protein concentration 10 nM) | 111 |
| ATGTTTTCGGTTCTTAGGACCCAGGTGCTCACCACA (protein concentration 10 nM) | 106 |
| ATGGCTGGGTCAGAGCGGCCTGTCAGCCCGGCTGGA (protein concentration 10 nM) | 98 |
| AACACTCAGTGTATTTTAATAAACAACATTTTTTAA (protein concentration 10 nM) | 96.6 |
| TTGAAATGCATTCTCTGTGGGCATATGAAGTAGATT (protein concentration 1 nM) | 410 |
| ACTTAGGTCTCTGTTACCACCATGAAACAATTTAGT (protein concentration 1 nM) | 545 |
| ATGGCATACTAAGTAGCCACAACATGCAAGATGGAC (protein concentration 1 nM) | 440 |
| TCCGATGTTACCTGGGCTGGGCCATGGAGAATGGCG (protein concentration 10 nM) | 112 |
| GAAATGGAGCAGAAAACCTGGAACCCAGCTGGGAAG (protein concentration 10 nM) | 117 |

| Sequence | TF binding intensity |
| --- | --- |
| ACGGAGCTTGCTCTGGCCATCTCTGTCCCTGCCTGT (protein concentration 10 nM) | 102 |
| AGTTCAAAAAAGCCCAAATGCTATAGGGACAACAAC (protein concentration 10 nM) | 148 |
| AACTTGAAGTCACCACATGAAAGGTTCCAATGCAGC (protein concentration 10 nM) | 121 |
| AGTTATTCTAGCTCAAACCAAGTTATTTTTCACTTT (protein concentration 10 nM) | 108 |
| GTCCCGGCTCGACTCAGTCCTCCAGCCGCCCGGGGA (protein concentration 10 nM) | 120 |
| GTGAAACCAGGGCACAGGTAGAAATCCCTAGAGCAG (protein concentration 10 nM) | 138 |
| AAGGTTCTGATTCCGAGTCCCCTGAGGTGGCAGTGG (protein concentration 10 nM) | 111 |
| CATAGTTGCACCTGGTCTACTTTGCTGTCAATTTGT (protein concentration 10 nM) | 126 |
| AGGTGATATCTATCCCTTTCATTTCTTCTGAACAGG (protein concentration 10 nM) | 114 |
| TCCTCACGAATCTCTCTACTTCTGTTCTTGCCCATC (protein concentration 10 nM) | 135 |
| TAAGATCCACTGGCTTGAAATTCTTGCTGCCAGCAC (protein concentration 10 nM) | 130 |
| CTCTGCCCAGTTGGTTGTGGCTCTTCATTACTGTGG (protein concentration 1 nM) | 512 |
| CTTCAAAGGCCCCGCATTAGCTGGGGTCGATCCAGA (protein concentration 10 nM) | 154 |
| CAAAATGCTTAAAAGGTAACTTGACTCTTTGTTTGG (protein concentration 10 nM) | 123 |
| GAAGTTTCAAGATGTAGTAGTTAAAGTATTAACTTA (protein concentration 10 nM) | 113 |
| TTATAATACATGTGCAGTATATTTTCTTGAAACTTC (protein concentration 10 nM) | 110 |
| GAAATCACGGGACCCCGAGCGGTTGGAGATCTGCCA (protein concentration 10 nM) | 91.7 |
| ATGGATAAGAATGTCTGTGGGTAGCTGTCTCCTCTT (protein concentration 1 nM) | 444 |
| TAATCCCAGCACTTTGGGAATCCAAGGCAGTCAAAT (protein concentration 10 nM) | 94.8 |
| CTGGGCCATTAACCTCAGCAGAAAAATGCTTTTTGC (protein concentration 10 nM) | 97.6 |
